# Assays:
# Experiment in all cases: protein-binding microarray (PBM); PBM: ~300 nM protein, 6 mM HEPES pH 7.8, 80 mM KCl, 0.5 mM EDTA, 0.5 mM EGTA, 6% glycerol, 35 ng/ul poly-dIdC, 1% milk, 1 h, room temperature; Ap Aiptasia and Nv Nematostella (sea anemones) / Co Capsaspora / Aq Amphimedon (sponge) / Dm Drosophila / Hu human; RHD is the Rel homology domain; high values mean tight binding
# Conditions in all cases: dsDNA, one strand shown
# GST-Ap-NF-kB RHD = biological target: T1, GST-Ap-NF-kB RHD (Exaiptasia pallida (Aiptasia), UniProt A0A913YAJ5 2-422)
# T1 sequence: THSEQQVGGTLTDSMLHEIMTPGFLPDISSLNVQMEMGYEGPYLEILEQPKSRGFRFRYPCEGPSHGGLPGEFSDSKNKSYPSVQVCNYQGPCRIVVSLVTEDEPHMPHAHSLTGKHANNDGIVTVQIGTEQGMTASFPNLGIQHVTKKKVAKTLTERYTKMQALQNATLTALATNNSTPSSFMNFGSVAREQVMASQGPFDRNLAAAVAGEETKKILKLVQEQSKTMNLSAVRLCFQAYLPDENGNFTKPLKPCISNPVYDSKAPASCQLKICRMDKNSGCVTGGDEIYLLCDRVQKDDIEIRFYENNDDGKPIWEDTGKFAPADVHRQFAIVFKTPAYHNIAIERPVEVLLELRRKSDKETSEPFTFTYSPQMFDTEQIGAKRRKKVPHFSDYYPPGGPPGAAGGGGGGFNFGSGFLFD
# [1] = biological target: T2, GST-Nv-NF-kB (Cys allele) (Nematostella vectensis, UniProt E5G601 2-411)
# T2 sequence: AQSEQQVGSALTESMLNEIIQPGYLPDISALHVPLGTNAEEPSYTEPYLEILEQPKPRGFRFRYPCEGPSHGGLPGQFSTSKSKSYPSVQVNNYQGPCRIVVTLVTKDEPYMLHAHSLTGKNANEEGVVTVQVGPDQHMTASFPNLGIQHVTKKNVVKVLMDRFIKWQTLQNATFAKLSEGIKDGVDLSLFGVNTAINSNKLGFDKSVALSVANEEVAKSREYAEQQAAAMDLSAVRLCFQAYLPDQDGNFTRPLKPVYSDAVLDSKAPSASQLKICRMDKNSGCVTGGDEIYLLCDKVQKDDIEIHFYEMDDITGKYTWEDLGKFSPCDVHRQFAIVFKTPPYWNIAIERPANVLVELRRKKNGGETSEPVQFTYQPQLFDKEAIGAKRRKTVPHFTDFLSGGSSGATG
# GST-Co-NF-kB = biological target: T3, GST-Co-NF-kB (Capsaspora owczarzaki, UniProt F1ARL5 200-546)
# T3 sequence: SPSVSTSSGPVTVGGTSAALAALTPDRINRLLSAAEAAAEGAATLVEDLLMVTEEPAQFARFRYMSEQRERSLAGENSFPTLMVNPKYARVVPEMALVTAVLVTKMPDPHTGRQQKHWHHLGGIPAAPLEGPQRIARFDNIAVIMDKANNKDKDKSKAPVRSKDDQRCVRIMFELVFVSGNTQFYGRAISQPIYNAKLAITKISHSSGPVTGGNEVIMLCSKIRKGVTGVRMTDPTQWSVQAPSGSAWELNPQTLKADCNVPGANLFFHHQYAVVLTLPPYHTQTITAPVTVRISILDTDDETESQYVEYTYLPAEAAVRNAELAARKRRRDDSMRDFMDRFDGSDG
# GST-Dm-Relish = biological target: T4, GST-Dm-Relish (Drosophila melanogaster, UniProt Q94527 99-473)
# T4 sequence: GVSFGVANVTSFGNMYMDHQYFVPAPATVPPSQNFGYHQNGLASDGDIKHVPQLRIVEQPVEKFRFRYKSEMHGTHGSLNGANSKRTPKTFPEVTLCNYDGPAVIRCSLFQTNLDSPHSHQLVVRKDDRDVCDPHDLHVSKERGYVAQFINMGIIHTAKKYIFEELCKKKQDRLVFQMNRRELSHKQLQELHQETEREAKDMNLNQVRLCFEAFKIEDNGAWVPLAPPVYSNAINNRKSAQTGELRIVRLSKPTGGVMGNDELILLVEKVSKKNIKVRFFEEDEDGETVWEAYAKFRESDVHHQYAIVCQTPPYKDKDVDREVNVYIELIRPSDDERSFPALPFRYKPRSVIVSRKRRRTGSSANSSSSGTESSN
# GST-Aq-NF-kB = biological target: T5, GST-Aq-NF-kB (Amphimedon queenslandica, UniProt A9Y5G7 2-389)
# T5 sequence: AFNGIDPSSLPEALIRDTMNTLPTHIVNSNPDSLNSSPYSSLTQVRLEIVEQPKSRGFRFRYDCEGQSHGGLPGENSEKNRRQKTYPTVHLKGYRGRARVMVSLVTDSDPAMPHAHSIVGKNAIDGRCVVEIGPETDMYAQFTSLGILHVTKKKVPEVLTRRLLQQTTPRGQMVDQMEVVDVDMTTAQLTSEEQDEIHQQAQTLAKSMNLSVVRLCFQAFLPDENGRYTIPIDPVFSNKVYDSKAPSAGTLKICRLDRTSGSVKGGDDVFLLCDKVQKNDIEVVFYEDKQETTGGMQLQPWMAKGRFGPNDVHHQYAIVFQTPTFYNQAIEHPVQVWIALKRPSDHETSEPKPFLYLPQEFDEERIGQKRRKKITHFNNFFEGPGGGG
Sequence,binding signal (GST-Ap-NF-kB RHD) [z-score],binding signal [1] [z-score],binding signal (GST-Co-NF-kB) [z-score],binding signal (GST-Dm-Relish) [z-score],binding signal (GST-Aq-NF-kB) [z-score]
CCGATTAACATCACGCAACCCCCTGATGTTAATCGGGTCTTGATTCGCTTGACGCTGCTG,5.37,3.7,2,5.08,3.89
CCGATTAACATCAGAATGCCCCCTGATGTTAATCGGGTCTTGATTCGCTTGACGCTGCTG,4.74,5.02,2.56,3.56,5.26
CCGATTAACATCAAGGCATTCCCTGATGTTAATCGGGTCTTGATTCGCTTGACGCTGCTG,1.97,2.56,1.94,2.53,3.27
CCGATTAACATCAGGGGAGAATATGATGTTAATCGGGTCTTGATTCGCTTGACGCTGCTG,4.99,5.42,7.41,1.73,3.83
CCGATTAACATCACCAAAATCCCTGATGTTAATCGGGTCTTGATTCGCTTGACGCTGCTG,3.22,2.45,1.36,5.42,2.86
CCGATTAACATCACACCCCCCCCTGATGTTAATCGGGTCTTGATTCGCTTGACGCTGCTG,4.42,3.24,5.16,4.99,4.16
CCGATTAACATCACATTATCCCCTGATGTTAATCGGGTCTTGATTCGCTTGACGCTGCTG,4.81,5.05,4.75,2.4,3.81
CCGATTAACATCAGGGAATACCATGATGTTAATCGGGTCTTGATTCGCTTGACGCTGCTG,3.14,2.92,2.08,6.8,4.48
CCGATTAACATCAGAAGTTTCCCTGATGTTAATCGGGTCTTGATTCGCTTGACGCTGCTG,4.01,5.91,5.14,3.08,6.09
CCGATTAACATCAGGGAAAACCATGATGTTAATCGGGTCTTGATTCGCTTGACGCTGCTG,3.89,5.15,4.31,5.57,5.29
CCGATTAACATCAGGGAATTCCATGATGTTAATCGGGTCTTGATTCGCTTGACGCTGCTG,5.46,6.55,3.71,7.15,6.68
CCGATTAACATCAAAGAAATCCCTGATGTTAATCGGGTCTTGATTCGCTTGACGCTGCTG,4.82,4.34,1.36,6.17,4.61
CCGATTAACATCAGGGAAACTCATGATGTTAATCGGGTCTTGATTCGCTTGACGCTGCTG,3.29,4.53,3.68,1.31,4.27
CCGATTAACATCAACCCCGTTTCTGATGTTAATCGGGTCTTGATTCGCTTGACGCTGCTG,1.51,1.29,1.63,1.65,2.24
CCGATTAACATCAGGGGACGCACTGATGTTAATCGGGTCTTGATTCGCTTGACGCTGCTG,4.45,4.2,2.19,5.79,4.68
CCGATTAACATCAATGCACCCCCTGATGTTAATCGGGTCTTGATTCGCTTGACGCTGCTG,4.19,2.93,3.47,3.29,3.4
CCGATTAACATCAGGGGGGGTCATGATGTTAATCGGGTCTTGATTCGCTTGACGCTGCTG,3.99,2.96,3.31,3.85,3.54
CCGATTAACATCAAAAACTACCCTGATGTTAATCGGGTCTTGATTCGCTTGACGCTGCTG,4.12,3.21,3.13,5.43,4.72
CCGATTAACATCAGGGGATCCACTGATGTTAATCGGGTCTTGATTCGCTTGACGCTGCTG,7.41,5.27,2.76,9.75,6.81
CCGATTAACATCAGGGGGATCACTGATGTTAATCGGGTCTTGATTCGCTTGACGCTGCTG,5.55,4.61,5.17,9.4,5.38
CCGATTAACATCAGGGAAAGTAATGATGTTAATCGGGTCTTGATTCGCTTGACGCTGCTG,3.01,4.93,3.38,2.08,4.25
CCGATTAACATCACGTAAATCCCTGATGTTAATCGGGTCTTGATTCGCTTGACGCTGCTG,2.65,2.8,1.01,7.13,3.3
CCGATTAACATCACTACTTTCCCTGATGTTAATCGGGTCTTGATTCGCTTGACGCTGCTG,3.07,3.89,3.41,1.63,3.68
CCGATTAACATCACGGGGAGTCCTGATGTTAATCGGGTCTTGATTCGCTTGACGCTGCTG,7.06,3.95,4.24,8.09,5.02
CCGATTAACATCAAGCAATTCCCTGATGTTAATCGGGTCTTGATTCGCTTGACGCTGCTG,3.2,4.28,2.25,1.23,3.57
CCGATTAACATCAGGGAATTCGATGATGTTAATCGGGTCTTGATTCGCTTGACGCTGCTG,3.01,3.99,2.25,1.66,3.01
CCGATTAACATCAGGGGGTCACCTGATGTTAATCGGGTCTTGATTCGCTTGACGCTGCTG,3.61,2.23,1.96,6.03,4.39
